Laboratory results published in PubChem BioAssay AID624139 (Broad Institute, 2012).
The whole screen tested about 17,000 compounds, of which about 220 (1.3%) were called active.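 The calls were made as follows: active = spot fluorescence over background significantly raised, with a chance value under 7% in all four replicate spots of the compound; inactive = the rest.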 Only a selection was taken, and actives are over-represented in it overall.

These compounds were tested against Nuclear factor NF-kappa-B p105 subunit (Homo sapiens) (UniProt P19838) (assay: binders of NF-kB p50 subunit, primary screen, biochemical, small molecule microarray, anti-His fluorescence (AID 624139;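 also: probe protein is his-tagged human p50 processed subunit at 1 µg/ml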)). Settings: anti-His fluorescence binding.
Nuclear factor NF-kappa-B p105 subunit (Homo sapiens), sequence (P19838 1-433 limits assumed): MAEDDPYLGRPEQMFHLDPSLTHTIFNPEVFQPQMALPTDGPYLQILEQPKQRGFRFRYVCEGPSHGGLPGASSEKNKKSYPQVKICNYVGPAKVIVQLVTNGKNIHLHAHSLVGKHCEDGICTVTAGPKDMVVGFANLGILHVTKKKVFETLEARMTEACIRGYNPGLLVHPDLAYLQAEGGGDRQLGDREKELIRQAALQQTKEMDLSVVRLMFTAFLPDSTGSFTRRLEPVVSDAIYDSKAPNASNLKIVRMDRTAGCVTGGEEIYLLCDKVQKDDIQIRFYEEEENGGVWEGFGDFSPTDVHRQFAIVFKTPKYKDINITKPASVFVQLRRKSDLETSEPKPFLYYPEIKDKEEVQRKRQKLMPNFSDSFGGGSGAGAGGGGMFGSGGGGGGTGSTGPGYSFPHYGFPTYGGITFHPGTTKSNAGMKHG

Compound	outcome
C[C@@H]1CN([C@@H](C)CO)C(=O)c2cccc(NC(=O)Nc3ccc(F)cc3)c2O[C@H]1CN(C)C(=O)Nc1ccc(F)cc1	inactive
C[C@@H]1CCCCO[C@@H](CN(C)C(=O)Nc2ccccc2)[C@@H](C)CN([C@@H](C)CO)C(=O)c2cc(N(C)C)ccc2O1	inactive
Cc1c(C(=O)NC(=S)NCc2cccnc2)oc2ccccc12	inactive
O=C(N1CCCCC1)[C@@]1(CCS(=O)(=O)c2ccccc2)N=C(c2ccc(OCCCO)cc2)O[C@H]1c1ccccc1	inactive
O=C(CNS(=O)(=O)c1cccc(C(F)(F)F)c1)Nc1ccccc1F	inactive
C[C@@H]1CN([C@H](C)CO)C(=O)c2cccc(NC(=O)Nc3ccccc3)c2O[C@@H]1CN(C)C(=O)NC1CCCCC1	inactive
COC(=O)C(CC#Cc1ccc2c(c1)[C@]1(C(=O)N2)[C@H](c2ccc(O)cc2)N2[C@H](c3ccccc3)[C@H](c3ccccc3)OC(=O)[C@H]2[C@@H]1C(=O)NC[C@H](O)c1ccccc1)C(=O)OC	inactive
C[C@H](CO)N1C[C@H](C)[C@H](CN(C)C(=O)NC2CCCC2)Oc2ncc(-c3ccc(F)cc3)cc2C1=O	inactive
Cc1noc(C)c1S(=O)(=O)Nc1ccc2c(c1)C(=O)N([C@H](C)CO)C[C@H](C)[C@@H](CN(C)C(=O)CCC(F)(F)F)OCCCC[C@H](C)O2	inactive
CC(=O)OC[C@H]1O[C@@H](Oc2c(-c3ccc(O)c(O)c3)oc3cc(O)cc(O)c3c2=O)[C@H](O)[C@@H](O)[C@@H]1O	inactive
C[C@H](CO)N1C[C@H](C)[C@@H](CN(C)C)OCCCC[C@H](C)Oc2ccc(NC(=O)C3CCCCC3)cc2C1=O	inactive
O=C1C(=O)N(CCn2c3ccccc3c3nc4ccccc4nc32)c2ccccc21	inactive
C[C@@H]1CCCCO[C@H](CN(C)C(=O)CCCN(C)C)[C@@H](C)CN([C@@H](C)CO)C(=O)c2cc(NC(=O)c3ccncc3)ccc2O1	inactive
C[C@@H]1CCCCO[C@H](CN(C)C(=O)C2CCCCC2)[C@@H](C)CN([C@@H](C)CO)C(=O)c2cc(NC(=O)Nc3ccccc3)ccc2O1	active
C[C@H](CO)N1C[C@H](C)[C@@H](CN(C)C(=O)NC2CCCCC2)Oc2c(NC(=O)Nc3ccc(F)cc3)cccc2C1=O	inactive
C[C@@H]1CN([C@@H](C)CO)C(=O)c2cc(NS(C)(=O)=O)ccc2O[C@@H](C)CCCCO[C@@H]1CN(C)S(=O)(=O)c1cn(C)cn1	inactive
CC(C)NC(=O)Nc1ccc2c(c1)C(=O)N([C@H](C)CO)C[C@@H](C)[C@H](CN(C)S(C)(=O)=O)O2	inactive
Cc1ccc(NC(=O)c2ccc(NCc3cccnc3)c([N+](=O)[O-])c2)cc1	inactive
C=CC[C@]1(C(=O)NCC(O)CO)N=C(c2ccc(OCCCO)cc2)O[C@H]1c1ccccc1 (some centres undefined)	inactive
C[C@H]1CN([C@@H](C)CO)C(=O)Cc2cc(NS(C)(=O)=O)ccc2O[C@@H]1CN(C)S(=O)(=O)c1cccs1	inactive
C[C@@H]1CCCCO[C@@H](CN(C)C(=O)Nc2ccc(F)cc2)[C@H](C)CN([C@@H](C)CO)C(=O)c2cc(NS(=O)(=O)c3ccccc3)ccc2O1	inactive
C[C@H]1CCCCO[C@@H](CN(C)Cc2ccc(C(=O)O)cc2)[C@@H](C)CN([C@@H](C)CO)C(=O)c2cc(NS(C)(=O)=O)ccc2O1	inactive
Cc1noc(C)c1S(=O)(=O)Nc1ccc2c(c1)C(=O)N([C@@H](C)CO)C[C@@H](C)[C@H](CN(C)C(=O)NC(C)C)OCCCC[C@@H](C)O2	active

Compound	outcome
COc1cc(/C=C/C(=O)NCCc2ccc(O)cc2)ccc1O	inactive
Cc1noc(C)c1S(=O)(=O)Nc1ccc2c(c1)C(=O)N([C@@H](C)CO)C[C@H](C)[C@@H](CN(C)C)OCCCC[C@@H](C)O2	inactive
C[C@@H]1CCCCO[C@@H](CN(C)C)[C@@H](C)CN([C@H](C)CO)C(=O)c2cc(N(C)C)ccc2O1	inactive
Cc1ccc(S(=O)(=O)N(C)CC(=O)Nc2cccc(C(F)(F)F)c2)cc1	inactive
C[C@@H]1CCCCO[C@H](CN(C)C(=O)Nc2cccc3ccccc23)[C@@H](C)CN([C@H](C)CO)C(=O)c2cc(NS(=O)(=O)c3cccs3)ccc2O1	inactive
CCCCc1nn(-c2ccccc2C(F)(F)F)c(=O)n1Cc1ccc(-c2ccccc2S(=O)(=O)NC(=O)c2sccc2C)cc1	active
Cc1cc(O)c2c(c1)C(=O)OC2c1c(O)cccc1O (centres undefined)	inactive
COc1cccc(OC)c1C(=O)NC(=S)NCc1ccco1	inactive
COc1ccc(C#Cc2ccc3c(c2)[C@]2(C(=O)N3)[C@H](c3ccccc3OCCO)N3[C@H](c4ccccc4)[C@H](c4ccccc4)OC(=O)[C@H]3[C@@H]2C(=O)N2CCCCCCC2)cc1	active
C[C@@H]1CN([C@@H](C)CO)C(=O)c2cc(NC(=O)C3CCCCC3)ccc2O[C@@H](C)CCCCO[C@@H]1CN(C)C(=O)Nc1ccccc1	inactive
COCCOC(=O)N1C(=O)[C@@]2(c3cc(C#CCC(C(=O)OC)C(=O)OC)ccc31)[C@H](c1ccc(OCCO)cc1)N1[C@H](c3ccccc3)[C@H](c3ccccc3)OC(=O)[C@H]1[C@@H]2C(=O)NC[C@H](O)c1ccccc1	inactive
C[C@@H]1CCCCO[C@@H](CN(C)Cc2ccncc2)[C@H](C)CN([C@H](C)CO)C(=O)c2cc(N(C)C)ccc2O1	inactive
CCC1(C)C(=O)C=C2C(=COC(C)=C2C)C1O (centres undefined)	inactive
COc1ccc(CN(C)C[C@H]2Oc3ccc(NC(=O)Cc4ccccc4)cc3CC(=O)N([C@@H](C)CO)C[C@@H]2C)cc1	inactive
C[C@@H]1CN([C@@H](C)CO)C(=O)Cc2cc(NC(=O)NC3CCCCC3)ccc2O[C@H]1CN(C)C(=O)Nc1ccc(C(F)(F)F)cc1	inactive
O=C1O[C@H](c2ccccc2)[C@H](c2ccccc2)N2[C@H]1[C@@H](C(=O)N1CCN(c3ncccn3)CC1)[C@]1(C(=O)Nc3ccccc31)[C@H]2c1ccc(OCCO)cc1	inactive
C[C@H](CO)N1C[C@H](C)[C@@H](CN(C)S(=O)(=O)c2cn(C)cn2)Oc2ccc(NS(=O)(=O)c3cn(C)cn3)cc2C1=O	inactive
C[C@@H]1CCCCO[C@H](CN(C)C(=O)CCCN(C)C)[C@H](C)CN([C@@H](C)CO)C(=O)c2cc(NS(=O)(=O)c3ccccc3)ccc2O1	inactive
Cc1noc(C)c1S(=O)(=O)Nc1ccc2c(c1)C(=O)N([C@H](C)CO)C[C@@H](C)[C@H](CN(C)C(=O)NC(C)C)OCCCC[C@@H](C)O2	inactive
COc1ccc(S(=O)(=O)N(C)C[C@H]2Oc3ccc(NC(=O)CCC(F)(F)F)cc3CC(=O)N([C@H](C)CO)C[C@@H]2C)cc1	inactive
C[C@@H]1CCCCO[C@@H](CN(C)S(=O)(=O)c2ccccc2)[C@@H](C)CN([C@@H](C)CO)C(=O)c2cc(NS(=O)(=O)c3cn(C)cn3)ccc2O1	inactive
O=C(CS(=O)(=O)c1ccccc1)Nc1ccc2c(c1)OCCO2	inactive
COc1ccc(NC(=O)Nc2cccc3c2O[C@H](CN(C)S(=O)(=O)c2cccs2)[C@H](C)CN([C@@H](C)CO)C3=O)cc1	inactive

Compound	outcome
CCOc1ccc(-c2cn(S(=O)(=O)c3cccc4nsnc34)nc2N)cc1	inactive
C[C@@H]1CN([C@@H](C)CO)C(=O)Cc2cc(NC(=O)Cc3ccccc3)ccc2O[C@H]1CN(C)Cc1ccc(C(=O)O)cc1	inactive
COc1ccc(NC(=O)N(C)C[C@@H]2OCCCC[C@@H](C)Oc3ccc(N(C)C)cc3C(=O)N([C@H](C)CO)C[C@@H]2C)cc1	inactive
C[C@H](CO)N1C[C@H](C)[C@@H](CN(C)C(=O)Nc2cccc3ccccc23)OCCCC[C@H](C)Oc2ccc(N(C)C)cc2C1=O	active
C[C@H]1CN([C@@H](C)CO)C(=O)c2cc(NC(=O)NC3CCCCC3)ccc2O[C@@H]1CN(C)S(=O)(=O)c1cccs1	inactive
O=C(C1=C[C@H](c2coc3ccccc3c2=O)C[C@H](OCc2ccc(CO)cc2)O1)N1CCOCC1	inactive
Cc1ccc(N(C(=O)COc2ccccc2[N+](=O)[O-])C2C=CS(=O)(=O)C2)cc1 (centres undefined)	inactive
C[C@@H]1CCCCO[C@@H](CN(C)C(=O)Cc2ccccc2)[C@H](C)CN([C@@H](C)CO)C(=O)c2cc(NC(=O)Nc3ccc(F)cc3)ccc2O1	active
C[C@H]1CN([C@@H](C)CO)C(=O)Cc2cc(NC(=O)Nc3ccc(F)cc3)ccc2O[C@@H]1CN(C)C(=O)NC1CCCCC1	inactive
Cc1noc(C)c1S(=O)(=O)Nc1ccc2c(c1)CC(=O)N([C@@H](C)CO)C[C@@H](C)[C@@H](CN(C)C(=O)Nc1ccc(C(F)(F)F)cc1)O2	inactive
O=C1O[C@@H](c2ccccc2)[C@@H](c2ccccc2)N2[C@@H](c3ccccc3OCCO)[C@]3(C(=O)Nc4ccc(C#CC5(O)CCCCCC5)cc43)[C@@H](C(=O)N3CCCCCCC3)[C@H]12	inactive
C[C@H]1CN([C@@H](C)CO)C(=O)c2cc(NC(=O)Nc3cccc4ccccc34)ccc2O[C@@H]1CN(C)C	inactive
Cc1noc(C)c1NC(=O)Nc1ccc2c(c1)CC(=O)N([C@@H](C)CO)C[C@H](C)[C@@H](CN(C)C(=O)Nc1ccc3c(c1)OCO3)O2	inactive
C[C@H]1CCCCO[C@H](CN(C)C(=O)CCC(F)(F)F)[C@@H](C)CN([C@@H](C)CO)C(=O)c2cc(NC(=O)Cc3ccccc3)ccc2O1	inactive
COC(=O)c1c(CC[C@@H](CO)NC(=O)Nc2ncn[nH]2)oc(C(=O)Cc2ccccc2)c1C(=O)OC	inactive
C[C@@H]1CN([C@H](C)CO)C(=O)CCCn2cc(nn2)CO[C@@H]1CN(C)Cc1ccc2cccnc2c1	inactive
C[C@H](CO)N1C[C@H](C)[C@@H](CN(C)S(=O)(=O)c2cn(C)cn2)Oc2ccc(N(C)C)cc2CC1=O	inactive
Cc1cc(C)cc(Oc2c(C(F)(F)F)oc3cc(OCC(=O)O)ccc3c2=O)c1	active
C[C@H](CO)N1C[C@H](C)[C@H](CN(C)C(=O)Nc2ccccc2C(F)(F)F)OCc2cn(nn2)CCCC1=O	inactive
O=C(Nc1cccc(OCC(=O)N2CCOCC2)c1)C1CCCCC1	inactive
C[C@@H]1CCCCO[C@H](CN(C)C(=O)Nc2ccccc2)[C@H](C)CN([C@H](C)CO)C(=O)c2cc(NC(=O)Nc3ccccc3)ccc2O1	inactive
COc1cccc(/C=C(\C#N)C(=O)Nc2c(C)n(C)n(-c3ccccc3)c2=O)c1	inactive
C[C@H](CO)N1C[C@H](C)[C@H](CN(C)S(=O)(=O)c2cn(C)cn2)OCCCC[C@H](C)Oc2ccc(N(C)C)cc2C1=O	inactive
